Source: the supplement of paper PMC6555819

System: LXRb:RXRa (NR concentration 270 nM, RXRa partner concentration 90 nM)
Experiment: PBM binding z-score (relative to random genomic background probes); higher = stronger binding; sequences stand for … in GC…GCGATTGACAGCGTAGAATGAAGG
Outline: (§1)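 Antibodies against each partner of ligand-free nuclear receptor dimers (one per run) detected binding on custom Agilent 4×180K protein-binding microarrays after 1 h incubation. The double-stranded probes had 34-nt variable regions carrying direct-repeat seeds, single-nucleotide variants, half-site ablations and random human genomic background sequences. Binding z-scores, from regression-normalized fluorescence, use the random background probes as reference.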

Row | Sequence | PBM binding z-score
1 | AATACAGGGTCACTAGGCCAGAGTGGGTACGAAT | 3.77
2 | CCTCGGAGGACACCAGGAGGTCAGAGCTGCCAGA | 1.12
3 | CGAACTAGGTCAAAGGATAGTGAAAGGCGACGTA | 1.58
4 | TAGCCTAGGTCAAGCGGGCCAGTATAGTGTCGGC | 1.78
5 | ATATGTAGGTTAGAGTCATTCAGAAAGTAGGGAA | 1.02
6 | CGAACTAGGTCACCAGGACAGTTAAGAGGTTGGA | 1.84
7 | ATTTGTAGGTTATCGGGTCATTCAGTTTGCGCAT | 3.67
8 | CGAACTAGGTCAATGGACAGTGAAAGGCGACGTA | 1.17
9 | CGAACTAGGTCAAAGGACTGTGAAAGGCGACGTA | 1.58
10 | CCTTCTGGGCCATTCAGAGGTCATTGATCATATG | 3.99
11 | CGAACTAGGTCACCATGACAGTGAAGAGGTTGGA | 1.49
12 | CGAACTAGGTCACCAGGTCAGTGAAGAGGTTGGA | 2.7
13 | GCTGCTAGGTCAGGATGGTCAGCTAACGGGTACG | 0.268
14 | CGAACTAGGTCAAAGGACAGTGATAGGCGACGTA | 1.64
15 | CCTACTGGGCCATCAGGTGATTGATATCAACGTT | -0.438
16 | ATATGTATGTTAGGGTCATTCAGAAAGTAGGGAA | 4.19
17 | CGTCCAAGGTCAATGCTAGGCCAGTGAAAGCATT | 3.51
18 | ATATGTTGGTTAGGGTCATTCAGAAAGTAGGGAA | 4.72
19 | CGAGCTAGGTCAAAGGACAGTGAAAGGCGACGTA | 1.53
20 | GATACAGGGGCAAGGCCAGAGTACGCGTATTGAT | 0.382

Row | Sequence | PBM binding z-score
21 | CGAACTAGGTCACCAAGACAGTGAAGAGGTTGGA | 1.32
22 | ATATGTAGGTTAGGGTCATTAAGAAAGTAGGGAA | 4.44
23 | TTACCAAGGTGAAAGGTCGTTGAAGCACGCCTTG | 2.97
24 | CGTCCGAGGTCAAAGGTCAGTGAAGAGATGACGG | 7.09
25 | AATACAGGATCACTAGGCCAGAGTAGGTACGAAT | -0.407
26 | ATATGTAGGTTAGGGTCATTCAAAAAGTAGGGAA | 4.59
27 | CGTCTAAGGTCAAGGTCAGTGAAAGAGACTCGAA | 5.02
28 | CGAACTAAGTCATCCAGGACAGTGAATACATTGA | -0.252
29 | CAAACTAGGTCACAGAGGTCAAACTCCGTGCGTA | 6.55
30 | CGTCCAAGGTCAGATAGGTCAGTGAATGCCGAGT | 3.45
31 | CAAACTAGGTCACGAAAGGTCAACGTCGAATGAC | 7.06
32 | CCTACAGGGCCAAAGGTCATTGATTCCAATGCTC | 4.71
33 | CGAACTAGGTAACCAGGACAGTGAAGAGGTTGGA | -0.525
34 | GATACAAGGTCAGCTAGAGGCCAGAGTATGGAAA | 2.78
35 | CCTACTGGGGCACGAAAGGTCATTGATTCAGTGA | 4.57
36 | GCATATAGGTAATTCAAGGTGAAAGTCCGATTGT | 2.13
37 | ACTCGGAGGACAAATGTCAGAGCTACGCCAGTGA | -0.522
38 | TCTCGGAGGACACGAAAGGTCAGAACTCGACATC | 3.19
39 | TAGCATAGGTCATGCGGGCCAGTATAGTGTCGGC | 3.33

System: LXRb homodimer (NR concentration 270 nM)
Experiment: as above
Outline: as §1

Row | Sequence | PBM binding z-score
40 | AATACAGGGTCACTAGGCCAGAGTGGGTACGAAT | 0.863
41 | CCTCGGAGGACACCAGGAGGTCAGAGCTGCCAGA | -0.792
42 | CGAACTAGGTCAAAGGATAGTGAAAGGCGACGTA | -0.272
43 | TAGCCTAGGTCAAGCGGGCCAGTATAGTGTCGGC | -0.385
44 | ATATGTAGGTTAGAGTCATTCAGAAAGTAGGGAA | 0.605
45 | CGAACTAGGTCACCAGGACAGTTAAGAGGTTGGA | -0.421
46 | ATTTGTAGGTTATCGGGTCATTCAGTTTGCGCAT | 2.31
47 | CGAACTAGGTCAATGGACAGTGAAAGGCGACGTA | -0.604
48 | CGAACTAGGTCAAAGGACTGTGAAAGGCGACGTA | -0.452
49 | CCTTCTGGGCCATTCAGAGGTCATTGATCATATG | 0.742
50 | CGAACTAGGTCACCATGACAGTGAAGAGGTTGGA | 0.0449
51 | CGAACTAGGTCACCAGGTCAGTGAAGAGGTTGGA | -0.48
52 | GCTGCTAGGTCAGGATGGTCAGCTAACGGGTACG | -0.621
53 | CGAACTAGGTCAAAGGACAGTGATAGGCGACGTA | -0.0452
54 | CCTACTGGGCCATCAGGTGATTGATATCAACGTT | -0.864
55 | ATATGTATGTTAGGGTCATTCAGAAAGTAGGGAA | 1.46
56 | CGTCCAAGGTCAATGCTAGGCCAGTGAAAGCATT | 0.207
57 | ATATGTTGGTTAGGGTCATTCAGAAAGTAGGGAA | 2.36
58 | CGAGCTAGGTCAAAGGACAGTGAAAGGCGACGTA | -0.726
59 | GATACAGGGGCAAGGCCAGAGTACGCGTATTGAT | -0.692

Row | Sequence | PBM binding z-score
60 | CGAACTAGGTCACCAAGACAGTGAAGAGGTTGGA | -0.272
61 | ATATGTAGGTTAGGGTCATTAAGAAAGTAGGGAA | 1.52
62 | TTACCAAGGTGAAAGGTCGTTGAAGCACGCCTTG | -0.616
63 | CGTCCGAGGTCAAAGGTCAGTGAAGAGATGACGG | 2.24
64 | AATACAGGATCACTAGGCCAGAGTAGGTACGAAT | -0.237
65 | ATATGTAGGTTAGGGTCATTCAAAAAGTAGGGAA | 1.42
66 | CGTCTAAGGTCAAGGTCAGTGAAAGAGACTCGAA | 1.18
67 | CGAACTAAGTCATCCAGGACAGTGAATACATTGA | -0.311
68 | CAAACTAGGTCACAGAGGTCAAACTCCGTGCGTA | 2.84
69 | CGTCCAAGGTCAGATAGGTCAGTGAATGCCGAGT | 0.397
70 | CAAACTAGGTCACGAAAGGTCAACGTCGAATGAC | 2.11
71 | CCTACAGGGCCAAAGGTCATTGATTCCAATGCTC | 0.781
72 | CGAACTAGGTAACCAGGACAGTGAAGAGGTTGGA | -0.784
73 | GATACAAGGTCAGCTAGAGGCCAGAGTATGGAAA | -0.103
74 | CCTACTGGGGCACGAAAGGTCATTGATTCAGTGA | 0.0561
75 | GCATATAGGTAATTCAAGGTGAAAGTCCGATTGT | -0.412
76 | ACTCGGAGGACAAATGTCAGAGCTACGCCAGTGA | -0.374
77 | TCTCGGAGGACACGAAAGGTCAGAACTCGACATC | 0.189
78 | TAGCATAGGTCATGCGGGCCAGTATAGTGTCGGC | -0.127
